{
  "source": "the antibiotic and cytotoxicity screens of Wong et al. (2023)",
  "note": "Hit rate of the full screen: of about 39,000 compounds, about 3,300 (8.5%) were called active. The entries come from a sample that favours actives as a whole.",
  "data": [
    {"tested_on": "HepG2", "assay": "cytotoxicity call (relative viability < 0.9)", "conditions": "10 µM", "values": [
      {"smiles": "O[C@@H](Cc1ccccc1)[C@@H](/C=C/C1CC1)N(CC#Cc1ccccc1)Cc1ccccc1Br", "cytotoxicity call": "inactive"},
      {"smiles": "C[C@@H]1CCCCO[C@H](CN(C)C(=O)Nc2ccc(C(F)(F)F)cc2)[C@H](C)CN([C@@H](C)CO)C(=O)c2cc(NS(=O)(=O)c3ccc(F)cc3)ccc2O1", "cytotoxicity call": "active"},
      {"smiles": "C[C@@H]1CCCCO[C@@H](CN(C)C(=O)Nc2ccc3c(c2)OCO3)[C@@H](C)CN([C@H](C)CO)C(=O)c2cc(NC(=O)Nc3cccc4ccccc34)ccc2O1", "cytotoxicity call": "inactive"},
      {"smiles": "C[C@H]1CN([C@@H](C)CO)C(=O)Cc2cc(NS(C)(=O)=O)ccc2O[C@@H]1CN(C)Cc1ccc(C(F)(F)F)cc1", "cytotoxicity call": "inactive"},
      {"smiles": "CC(C)NC(=O)N(C)C[C@@H]1OCCCC[C@@H](C)Oc2ccc(NC(=O)Nc3ccccc3)cc2C(=O)N([C@@H](C)CO)C[C@H]1C", "cytotoxicity call": "inactive"},
      {"smiles": "O=C(NC[C@@H](O)CO)[C@]1(Cc2ccccc2)N=C(c2ccc(OCCCO)cc2)O[C@@H]1c1ccccc1", "cytotoxicity call": "inactive"},
      {"smiles": "CO[C@H]1CN(C(=O)c2ccnnc2)[C@H]2COC[C@@H]12", "cytotoxicity call": "inactive"},
      {"smiles": "C[C@@H]1CN([C@@H](C)CO)C(=O)c2cc(NC(=O)Nc3cccc4ccccc34)ccc2O[C@@H](C)CCCCO[C@@H]1CN(C)Cc1ccccc1", "cytotoxicity call": "active"},
      {"smiles": "CN1C(=O)c2cc(NC(=O)c3ccc(C(F)(F)F)cc3)ccc2OC[C@@H]2O[C@@H](CC(=O)NC3Cc4ccccc4C3)CC[C@@H]21", "cytotoxicity call": "active"},
      {"smiles": "C[C@@H]1CN([C@H](C)CO)C(=O)c2cc(NC(=O)NC3CCCCC3)ccc2O[C@@H]1CN(C)S(C)(=O)=O", "cytotoxicity call": "inactive"},
      {"smiles": "COc1ccc(S(=O)(=O)Nc2ccc3c(c2)C(=O)N([C@@H](C)CO)C[C@@H](C)[C@@H](CN(C)Cc2ccc(Oc4ccccc4)cc2)O3)cc1", "cytotoxicity call": "active"},
      {"smiles": "CC(=O)OCCn1c(=O)[nH]c(=O)c2nsnc21", "cytotoxicity call": "inactive"},
      {"smiles": "C[C@@H]1CCCCO[C@H](CN(C)S(=O)(=O)c2cccs2)[C@@H](C)CN([C@@H](C)CO)C(=O)c2cc(NC(=O)NC3CCCCC3)ccc2O1", "cytotoxicity call": "inactive"},
      {"smiles": "CC(C)NC(=O)N(C)C[C@H]1Oc2ccc(NC(=O)C3CCCCC3)cc2CC(=O)N([C@H](C)CO)C[C@@H]1C", "cytotoxicity call": "active"},
      {"smiles": "CN(C)c1nc(NCCO)c2cnn(C)c2n1", "cytotoxicity call": "inactive"},
      {"smiles": "COc1ccc(NC(=O)Nc2ccc3c(c2)C(=O)N([C@@H](C)CO)C[C@H](C)[C@H](CN(C)Cc2ccccc2)OCCCC[C@H](C)O3)cc1", "cytotoxicity call": "inactive"},
      {"smiles": "C[C@H](CO)N1C[C@H](C)[C@@H](CN(C)Cc2ccc(Cl)c(Cl)c2)OCCCC[C@H](C)Oc2ccc(NC(=O)Nc3ccccc3)cc2C1=O", "cytotoxicity call": "active"},
      {"smiles": "CC[C@@H](C)NCCCCOc1ccc(Cl)cc1C(C)(C)C", "cytotoxicity call": "active"},
      {"smiles": "C[C@@H]1CN([C@@H](C)CO)C(=O)Cc2cc(NC(=O)CCCN(C)C)ccc2O[C@H]1CN(C)Cc1ccc(Oc2ccccc2)cc1", "cytotoxicity call": "inactive"},
      {"smiles": "CC(C)OC(=O)[C@H](C)N[P@](=O)(OC[C@H]1O[C@@H](n2ccc(=O)[nH]c2=O)[C@@](C)(O)[C@@H]1O)Oc1ccccc1", "cytotoxicity call": "inactive"},
      {"smiles": "Cc1ccc2nccc(C(=O)N3CCC[C@@H](Cn4cc(C(C)(C)N)nn4)C3)c2c1", "cytotoxicity call": "inactive"},
      {"smiles": "C[C@@H]1CN([C@H](C)CO)C(=O)c2cc(NC(=O)CCC(F)(F)F)ccc2O[C@@H](C)CCCCO[C@H]1CN(C)Cc1ccc(C(=O)O)cc1", "cytotoxicity call": "inactive"},
      {"smiles": "COc1ccc(S(=O)(=O)Nc2ccc3c(c2)CC(=O)N([C@H](C)CO)C[C@@H](C)[C@H](CN(C)CC2CC2)O3)cc1", "cytotoxicity call": "inactive"},
      {"smiles": "Cc1ccc(S(=O)(=O)N(C)C[C@@H]2OCCCC[C@@H](C)Oc3ccc(NC(=O)Nc4ccc5c(c4)OCO5)cc3C(=O)N([C@@H](C)CO)C[C@@H]2C)cc1", "cytotoxicity call": "inactive"},
      {"smiles": "C[C@H](O)C#Cc1ccc2c(c1)O[C@@H](CN(C)C(=O)c1ccncc1)[C@@H](C)CN([C@@H](C)CO)S2(=O)=O", "cytotoxicity call": "inactive"},
      {"smiles": "C[C@@H]1CN([C@H](C)CO)C(=O)c2cccc(NC(=O)C3CC3)c2O[C@H]1CN(C)Cc1ccc(Oc2ccccc2)cc1", "cytotoxicity call": "inactive"},
      {"smiles": "COc1ccc(S(=O)(=O)Nc2ccc3c(c2)C(=O)N([C@@H](C)CO)C[C@H](C)[C@@H](CN(C)Cc2ccc4c(c2)OCO4)OCCCC[C@H](C)O3)cc1", "cytotoxicity call": "inactive"},
      {"smiles": "COc1ccc(S(=O)(=O)N(C)C[C@H]2OCc3cnnn3CCCC(=O)N([C@H](C)CO)C[C@H]2C)cc1", "cytotoxicity call": "inactive"},
      {"smiles": "O=S1(=O)CC[C@H](N2CCOCC2)C1", "cytotoxicity call": "inactive"},
      {"smiles": "C[C@H]1CN([C@@H](C)CO)C(=O)c2cc(NC(=O)Nc3cccc4ccccc34)ccc2O[C@@H]1CN(C)CC1CCCCC1", "cytotoxicity call": "inactive"},
      {"smiles": "C[C@H](CO)N1C[C@H](C)[C@@H](CN(C)Cc2ccccc2)Oc2ccc(NS(=O)(=O)c3cn(C)cn3)cc2C1=O", "cytotoxicity call": "inactive"},
      {"smiles": "COc1ccc(C2Sc3ccccc3N(CCN(C)C)C(=O)C2OC(C)=O)cc1.Cl", "note": "(centres undefined)", "cytotoxicity call": "inactive"},
      {"smiles": "C[C@@H]1CCCCO[C@H](CN(C)CC2CC2)[C@H](C)CN([C@@H](C)CO)C(=O)c2cc(NC(=O)Nc3ccc(F)cc3)ccc2O1", "cytotoxicity call": "inactive"},
      {"smiles": "C[C@H]1CN([C@@H](C)CO)C(=O)Cc2cc(NC(=O)Nc3ccc(C(F)(F)F)cc3)ccc2O[C@H]1CN(C)Cc1ccc(-c2ccccc2)cc1", "cytotoxicity call": "active"},
      {"smiles": "CCCN(C)C[C@@H]1OCCCC[C@@H](C)Oc2ccc(NS(=O)(=O)c3ccc(Cl)cc3)cc2C(=O)N([C@H](C)CO)C[C@@H]1C", "cytotoxicity call": "inactive"},
      {"smiles": "Cc1cccc(CN(C)C[C@@H]2Oc3ncc(-c4cccc(C(F)(F)F)c4)cc3C(=O)N([C@H](C)CO)C[C@@H]2C)c1", "cytotoxicity call": "inactive"},
      {"smiles": "C[C@@H]1CN([C@@H](C)CO)C(=O)c2cccc(NC(=O)Nc3ccc(C(F)(F)F)cc3)c2O[C@H]1CN(C)Cc1ccc(-c2ccccc2)cc1", "cytotoxicity call": "inactive"},
      {"smiles": "C[C@H](CO)N1C[C@H](C)[C@@H](CN(C)S(=O)(=O)c2ccc(Cl)cc2)OCCCC[C@H](C)Oc2ccc(NS(=O)(=O)c3ccc(F)cc3)cc2C1=O", "cytotoxicity call": "inactive"},
      {"smiles": "C[C@H](CO)N1C[C@H](C)[C@H](CN(C)C(=O)Nc2ccc3c(c2)OCO3)Oc2ccc(NC(=O)CCN3CCOCC3)cc2C1=O", "cytotoxicity call": "inactive"},
      {"smiles": "Cc1noc(C)c1S(=O)(=O)N(C)C[C@@H]1OCCCC[C@H](C)Oc2ccc(NC(=O)Nc3ccccc3)cc2C(=O)N([C@H](C)CO)C[C@H]1C", "cytotoxicity call": "active"},
      {"smiles": "Cc1noc(C)c1NC(=O)Nc1ccc2c(c1)C(=O)N([C@H](C)CO)C[C@@H](C)[C@@H](CN(C)Cc1ccc(Cl)c(Cl)c1)OCCCC[C@H](C)O2", "cytotoxicity call": "active"},
      {"smiles": "C[C@H]1CN([C@@H](C)CO)C(=O)Cc2cc(NC(=O)Nc3ccc4c(c3)OCO4)ccc2O[C@H]1CN(C)Cc1ccc(C(F)(F)F)cc1", "cytotoxicity call": "active"},
      {"smiles": "C[C@@H]1CCCCO[C@H](CN(C)CC2CCCCC2)[C@H](C)CN([C@H](C)CO)C(=O)c2cc(NC(=O)c3ccccc3)ccc2O1", "cytotoxicity call": "active"},
      {"smiles": "Cc1cc(=O)oc2cc(O)c(O)cc12", "cytotoxicity call": "inactive"},
      {"smiles": "Nc1ccc(Cl)nn1", "cytotoxicity call": "inactive"},
      {"smiles": "C[C@@H]1CCCCO[C@H](CN(C)C(=O)C2CCCCC2)[C@H](C)CN([C@@H](C)CO)C(=O)c2cc(NC(=O)Cc3ccccc3)ccc2O1", "cytotoxicity call": "inactive"},
      {"smiles": "Cc1cccc(-n2cc(CN)cn2)c1", "cytotoxicity call": "inactive"},
      {"smiles": "C[C@@H]1CN([C@H](C)CO)C(=O)c2cc(NS(=O)(=O)c3ccc(F)cc3)ccc2O[C@@H](C)CCCCO[C@@H]1CN(C)CC1CCCCC1", "cytotoxicity call": "inactive"},
      {"smiles": "C[C@H]1CCCCO[C@H](CN(C)S(=O)(=O)c2ccccc2)[C@@H](C)CN([C@@H](C)CO)C(=O)c2cc(NC(=O)Nc3cccc4ccccc34)ccc2O1", "cytotoxicity call": "inactive"},
      {"smiles": "CC(C)(C)[S@](=O)N1Cc2cc(C(=O)NCc3ccc4c(c3)OCO4)nc(-c3cccc(-c4ccncc4)c3)c2[C@@H]1CCO", "cytotoxicity call": "inactive"},
      {"smiles": "COc1cccc(S(=O)(=O)Nc2ccc3c(c2)[C@@H]2C[C@@H](CC(=O)NCc4cccc(F)c4)O[C@@H](CO)[C@@H]2O3)c1", "cytotoxicity call": "inactive"},
      {"smiles": "C[C@@H]1CN([C@H](C)CO)C(=O)c2cc(-c3cccnc3)cnc2O[C@@H]1CN(C)Cc1ccc(Oc2ccccc2)cc1", "cytotoxicity call": "inactive"},
      {"smiles": "COc1ccc([C@@H]([C@H](Cc2ccccc2)OC(C)=O)N2C[C@H]3C(=NO[C@@H]3[C@@H](OC(C)=O)c3ccccc3)[C@@H]2Cc2ccccc2)cc1", "cytotoxicity call": "inactive"},
      {"smiles": "C[C@@H]1CN([C@@H](C)CO)C(=O)c2cccc(NS(=O)(=O)c3ccc(Cl)cc3)c2O[C@H]1CN(C)Cc1ccc(-c2ccccc2)cc1", "cytotoxicity call": "inactive"},
      {"smiles": "CCOC(=O)c1ccc(NC(=S)N[C@@H](NC(=O)c2ccc(Br)cc2)C(Cl)(Cl)Cl)cc1", "cytotoxicity call": "inactive"},
      {"smiles": "C[C@H](CO)N1C[C@H](C)[C@H](CN(C)Cc2cccc(O)c2)OCc2ccccc2-c2c(n(C)c3ccccc23)C1=O", "cytotoxicity call": "inactive"},
      {"smiles": "C[C@@H]1CN([C@H](C)CO)C(=O)c2cc(NC(=O)CCC(F)(F)F)ccc2O[C@@H](C)CCCCO[C@@H]1CN(C)S(=O)(=O)c1ccc(Cl)cc1", "cytotoxicity call": "inactive"},
      {"smiles": "O=C1OC2(c3ccccc31)c1cc(I)c(O)c(I)c1Oc1c2cc(I)c(O)c1I", "cytotoxicity call": "active"},
      {"smiles": "C[C@@H]1CCCCO[C@H](CN(C)S(=O)(=O)c2ccc(Cl)cc2)[C@H](C)CN([C@@H](C)CO)C(=O)c2cc(NS(=O)(=O)c3ccc(F)cc3)ccc2O1", "cytotoxicity call": "active"},
      {"smiles": "CCS(=O)(=O)Nc1ccc2c(c1)C(=O)N(C)[C@H]1CC[C@H](CC(=O)N[C@@H]3CCN(Cc4ccccc4)C3)O[C@H]1CO2", "cytotoxicity call": "inactive"},
      {"smiles": "CCCCOc1cc(C(=O)OCCN(CC)CC)ccc1N.Cl", "cytotoxicity call": "inactive"},
      {"smiles": "C[C@@H]1CCCCO[C@@H](CN(C)CC2CCCCC2)[C@@H](C)CN([C@H](C)CO)C(=O)c2cc(NS(=O)(=O)c3ccc(Cl)cc3)ccc2O1", "cytotoxicity call": "inactive"},
      {"smiles": "CCCNC(=O)N1C[C@H](O)COC[C@@H]2O[C@@H](CC(=O)N3CCOCC3)CC[C@H]21", "cytotoxicity call": "inactive"},
      {"smiles": "C[C@@H]1CN([C@@H](C)CO)C(=O)c2ccccc2-c2ccccc2CO[C@@H]1CN(C)C(=O)c1cc(Cl)cc(Cl)c1", "cytotoxicity call": "inactive"}
    ]}
  ]
}
